Beta cell apopt: beta cell apoptosis inhibition; INS-1E cytokine-induced death, ATP luminescence, 48 h; percent of positive-control rescue, neutral wells zero; AID 435005; actives 0.8% (n = 300,000); protection from apoptosis, % (concentration not given with the values);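 active = Every replicate reaches about 75%, or at least half do and their mean reaches it too, limit read from the data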;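 also: 0% = cytokine-treated negative control wells and 100% = positive control rescue; higher means more ATP so stronger rescue from cytokine killing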
CSC inhib: cancer stem cell inhibition | inhibition, % at 7.5 µM | actives 1.1% (n = 300,000) | cancer stem cell-like cells viability, luminescence | AID 2717; in the data active = inhibition above about 75%; tested in HMLE shEcad cells
Calb FLC: affects C. albicans growth with fluconazole; C. albicans CaCi-2 (fluconazole-resistant clinical isolate) + fluconazole, Alamar Blue growth, 48 h; AID 1979; growth inhibition, % (concentration not given with the values); actives 0.57% (n = 300,000);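 active = growth inhibition above about 58% in most replicates, limit read from the data, passing the limit was not always enough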;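 also: all wells also contain fluconazole at 8 µg/ml as a sub-toxic cotreatment; 0% = median of DMSO wells and 100% = median of geldanamycin control wells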
MPTP inh: permeability transition pore inhibition; actives 1.4% (n = 360,000); AID 602449; isolated mouse mitochondria, Ca2+ swelling absorbance, 30 min; inhibition, % at 10 µM;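 active = inhibition of 50% or more, scaled per plate between neutral and stimulator controls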;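 also: 0% = DMSO wells given calcium and 100% = 1 mM EGTA wells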
Mdm2 MdmX PPI: disrupts the human Mdm2-MdmX interaction | inhibition, % at 8 µM | AID 485346 | SaOS-2 split-luciferase Mdm2/MdmX complementation, luminescence | actives 3% (n = 330,000);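 active = inhibition of at least 50% at 8 µM in the primary screen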
Target sequence (O15151 whole entry, looked up): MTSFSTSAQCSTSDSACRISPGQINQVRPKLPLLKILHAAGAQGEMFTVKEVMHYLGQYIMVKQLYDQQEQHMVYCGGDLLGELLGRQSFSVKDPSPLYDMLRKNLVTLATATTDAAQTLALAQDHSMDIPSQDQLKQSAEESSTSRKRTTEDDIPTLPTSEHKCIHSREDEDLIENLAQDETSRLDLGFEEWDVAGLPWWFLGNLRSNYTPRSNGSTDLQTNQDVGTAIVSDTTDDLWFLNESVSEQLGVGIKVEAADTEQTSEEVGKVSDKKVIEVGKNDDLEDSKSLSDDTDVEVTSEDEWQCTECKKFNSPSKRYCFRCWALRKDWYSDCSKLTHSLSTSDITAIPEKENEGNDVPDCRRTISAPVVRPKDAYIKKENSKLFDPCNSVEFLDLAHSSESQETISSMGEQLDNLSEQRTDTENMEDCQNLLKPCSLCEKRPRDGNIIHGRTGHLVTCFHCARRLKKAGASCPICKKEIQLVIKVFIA
Target sequence (Q00987 whole entry, looked up): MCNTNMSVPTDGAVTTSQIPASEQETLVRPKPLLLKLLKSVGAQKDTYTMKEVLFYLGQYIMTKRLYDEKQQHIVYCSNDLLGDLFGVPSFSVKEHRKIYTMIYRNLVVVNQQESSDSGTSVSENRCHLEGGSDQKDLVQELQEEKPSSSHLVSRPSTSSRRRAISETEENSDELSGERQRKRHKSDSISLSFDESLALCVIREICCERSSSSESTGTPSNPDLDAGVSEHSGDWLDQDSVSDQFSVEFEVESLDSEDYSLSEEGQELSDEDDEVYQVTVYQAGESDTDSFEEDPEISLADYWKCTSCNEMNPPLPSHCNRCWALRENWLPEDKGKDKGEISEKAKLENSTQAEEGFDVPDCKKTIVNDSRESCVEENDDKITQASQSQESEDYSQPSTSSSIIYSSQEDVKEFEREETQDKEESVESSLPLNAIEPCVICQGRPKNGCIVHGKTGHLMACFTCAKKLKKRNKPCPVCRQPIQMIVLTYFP
Mdm2 MdmX conf: confirmation of human Mdm2/MdmX interaction inhibitors; Mdm2-MdmX binding, luminescent assay; shares compounds with Mdm2 MdmX PPI; actives 55% (n = 10,000); inhibition, % at 8 µM; AID 489028; in the data active = inhibition above about 40%
Full FLuc ctr: full-length luciferase inhibition in Mdm2/MdmX counter-screen; shares compounds with Mdm2 MdmX PPI; SaOS-2 full-length luciferase counterscreen, luminescence; inhibition, % at 8 µM; actives 77% (n = 6,200);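 active = mean inhibition at 8 µM reaching about 37%, which flags the compound as non-specific, limit read from the data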;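 also: p53-null SaOS-2 cells with luciferase driven by a doxycycline-inducible promoter; compound on cells about two nights before reading with doxycycline added after day one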
Numbers without * were called inactive; / = no result shown. Hits are enriched below; roughly 4.8% of the tested compounds scored in any of these assays.

SMILES | Beta cell apopt | CSC inhib | Calb FLC | MPTP inh | Mdm2 MdmX PPI | Mdm2 MdmX conf | Full FLuc ctr
Cc1ccc(-c2[nH]ncc2/C=N/n2c(COc3ccccc3)nc3ccccc3c2=O)cc1 | 41.4 | 21.3 | 2.2 | -1.3 | 82.4* | 45.6* | 55.9*
COc1cc(C2CC(=O)c3cnc(N4CCN(Cc5ccccc5)CC4)nc3C2)cc(OC)c1OC (stereo unspecified) | 14.8 | 53.2 | -9.2 | 4.4 | 52.3* | 67.7* | 51.5*
O=C(C(=Cc1ccc(O)cc1)c1ccccc1)c1ccccc1 | / | / | / | 3.3 | / | / | /
COCCN(CCOC)Cc1cc(=O)oc2ccc3ccccc3c12 | / | / | / | -0.6 | / | / | /
CC[C@@]1(C(=O)OC)N[C@H](CN(C)C(=O)Nc2ccc(Cl)cc2)[C@@H]2C(=O)N(Cc3ccccc3)C(=O)[C@@H]21 | -2.7 | / | / | 0.5 | 64.2* | 56.7* | 51.4*
CCCS(=O)(=O)NC(=O)C1(C)CCN(C(=O)c2cc(C(C)(C)C)nn2C)C1 (stereo unspecified) | / | / | / | -0.6 | / | / | /
COC(=O)[C@]12CCCCC=C1N(Cc1ccccc1)C(=O)[C@H](CC(=O)N1CCSCC1)C2 | / | / | / | 1.0 | / | / | /
CC(=O)Nc1ccc(NC2=Nc3ccccc3N3C2=Nc2c(c(C)nn2-c2ccccc2)C3c2ccccc2)cc1 (stereo unspecified) | 57.8 | -0.5 | -1.7 | 2.3 | 84.1* | 89.7* | 32.1
COc1ccc(C(=O)NCCN2CCOCC2)c(OC)c1 | -6.8 | -8.0 | -19.4 | 3.6 | -2.9 | / | /
CN(C)CCNC=C(C(=O)Nc1ccc(Cl)cc1Cl)C(=O)Nc1ccc(Cl)cc1Cl | 9.2 | 77.6* | -7.5 | 11.4 | 75.5* | 39.4 | /
Cc1cc(C(=O)COC(=O)c2cccnc2Cl)c(C)n1CC1CCCO1 (stereo unspecified) | 8.3 | -14.6 | 11.0 | 1.8 | 79.1* | 81.5* | 97.4*
